The values that follow come from PubChem BioAssay (EPA / NIEHS).

The source made the active and inactive calls. Rule for the calls: active = hit-call score of the fitted dose curve at least 0.9, where 1 is the maximum; inactive = score below 0.9.

Read-out in one assay: Vascular endothelial growth factor receptor 2 (Homo sapiens) (UniProt P35968)
The assay can be described thus: BSK_4H_VEGFRII: BioMAP Diversity Plus: 4H Assay for Vascular endothelial growth factor receptor 2 (VEGFR2) Biomarker Activity (AID 2283031).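 For AC50: cell-surface VEGFR2 protein level quantified by ELISA.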 Conditions: primary human endothelial cells (HUVEC); actives raise or lower the signal. In a few lines: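 Primary human umbilical vein endothelial cells (4H system), 24 h exposure; cell-surface VEGFR2 measured by ELISA. Bidirectional fitting versus DMSO; cytotoxicity checked in parallel by SRB total-protein staining.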
Regarding `O=C(O)C1(c2ccc3c(c2)OC[C@H](Cc2ccc(-c4ccccc4)cc2)[C@H]3O)CCCC1`, the outcome was inactive.

On to `N#Cc1cccnc1`, for which the outcome was inactive.

As for `Cc1cc(Cl)ccc1OC(C)C(=O)O` (stereo not drawn), the result was inactive.

In the case of `O=C(CCl)NCO`, the outcome was inactive.

With `Nc1c(Oc2ccccc2)cc(O)c2c1C(=O)c1ccccc1C2=O`, the result was inactive.

Broadly, the AC50 is the concentration at which the activity in the assay is half-maximal. Consider `Oc1cc(Cl)c(Cl)cc1Cl`, for which the AC50 is 31 µM (active).

Turning to `C[C@]12CC[C@@H](O)C[C@@H]1CC[C@@H]1[C@@H]2CC[C@]2(C)C(=O)CC[C@@H]12`, the outcome was inactive.

Take `CCC(C)(C#N)N=NC(C)(C#N)CC` (stereo not drawn): the result was inactive.

Consider `NC(=O)CCl`, for which the outcome was inactive.

On to `CCCCOC(=O)COC(=O)c1ccccc1C(=O)OCCCC`, for which the outcome was inactive.

With `CCCCCCCCCCCCc1cccc(S(=O)(=O)O)c1`, the result was inactive.

Consider `O=C(N[C@H]1CN2CCC1CC2)c1ccc2c(c1)OCCO2`, for which the result was inactive.

Take `Clc1cccc(Cl)c1Cl`: the outcome was inactive.

`Cc1cccc(OP(=O)(Oc2cccc(C)c2)Oc2cccc(C)c2)c1`: the outcome was inactive.

`c1ccc2sc(SNC3CCCCC3)nc2c1`: the result was inactive.

On to `CC(C)O.CC(C)O.OCCN(CCO)CCO.OCCN(CCO)CCO.[Ti]`, for which the result was inactive.

With `Oc1c(Br)cc(Br)cc1Br`, the AC50 was 27.3 µM (active).

For `Clc1cccc(Cl)c1`, the outcome was inactive.

In the case of `CC(C)N(C(=O)CCl)c1ccccc1`, the result was inactive.

For `Nc1ccc(N)cc1`, the outcome was inactive.

As for `Oc1cccc(-c2ccccc2)c1`, the outcome was inactive.

On to `COCC(=O)N(c1c(C)cccc1C)[C@H](C)C(=O)OC`, for which the result was inactive.

For `O=C1C=CC(=O)c2ccccc21`, the AC50 is 5.18 µM (active).

Turning to `Cc1cc(Cl)ccc1N`, the outcome was inactive.

For `O=C(Cc1ccccc1)OCCc1ccccc1`, the outcome was inactive.

Turning to `O=c1oc2ccccc2c(O)c1C(CC(O)c1ccc(-c2ccc(Br)cc2)cc1)c1ccccc1` (stereo not drawn), the half-maximal activity concentration (AC50) is 5.2 µM (active).

For `Oc1ccc(Cc2ccc(O)cc2)cc1`, the result was inactive.

For the molecule `Cc1c([N+](=O)[O-])c(C)c([N+](=O)[O-])c(C(C)(C)C)c1[N+](=O)[O-]`, the result was inactive.

As to `CC(C)(COCC1CO1)COCC1CO1` (stereo not drawn), the outcome was inactive.

`CCOC(=O)CC(=O)CCl`: the outcome was inactive.

As to `CCCCCCCCCCCCN(C)C`, the result was inactive.

Consider `CCOP(=S)(OCC)SCS(=O)(=O)C(C)(C)C`, for which the outcome was inactive.

Read-out in the next assay: Human Leukocyte Antigen - DR isotype (HLADR), HLA-DRA (gene 3122)
Kind of assay: BSK_BE3C_HLADR: BioMAP Diversity Plus: BE3C Assay for Human Leukocyte Antigen - DR isotype (HLADR) Biomarker Activity (AID 2283032). As to conditions: primary human bronchial epithelial cells; actives raise or lower the signal. In outline: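 Cell-surface HLA-DR ELISA readout at 24 h after dosing in the BE3C primary human lung bronchial epithelial system; gain or loss of signal against DMSO, with parallel sulforhodamine B staining of total protein for overt cytotoxicity.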
Consider `Oc1cc(Cl)c(Cl)cc1Cl`, for which the outcome was inactive.

With `C[C@]12CC[C@@H](O)C[C@@H]1CC[C@@H]1[C@@H]2CC[C@]2(C)C(=O)CC[C@@H]12`, the outcome was inactive.

For `CCCCCCCCCCCCc1cccc(S(=O)(=O)O)c1`, the AC50 was 17.6 µM (active).

With `O=C(N[C@H]1CN2CCC1CC2)c1ccc2c(c1)OCCO2`, the outcome was inactive.

For `Cc1cccc(OP(=O)(Oc2cccc(C)c2)Oc2cccc(C)c2)c1`, the outcome was inactive.

Regarding `Oc1ccc(Cc2ccc(O)cc2)cc1`, the result was inactive.

In the case of `Cc1c([N+](=O)[O-])c(C)c([N+](=O)[O-])c(C(C)(C)C)c1[N+](=O)[O-]`, the outcome was inactive.

Read-out in the next assay: Vascular cell adhesion molecule 1 (VCAM1), VCAM1 (gene 7412)
Kind of assay: BSK_4H_VCAM1: BioMAP Diversity Plus: 4H Assay for Vascular cell adhesion molecule 1 (VCAM1) Biomarker Activity (AID 2283033).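 For outcome: cell-surface VCAM-1 protein measured by ELISA.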 Conditions: primary human endothelial cells (HUVEC); actives raise or lower the signal. In outline:
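VCAM-1 ELISA read 24 h after chemical dosing of HUVEC in the BioMAP 4H system, with gain or loss of signal fitted relative to DMSO. Parallel SRB staining (560 nm) checked overt cytotoxicity.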
Turning to `O=C(O)C1(c2ccc3c(c2)OC[C@H](Cc2ccc(-c4ccccc4)cc2)[C@H]3O)CCCC1`, the result was inactive.

As to `N#Cc1cccnc1`, the outcome was inactive.

Consider `Cc1cc(Cl)ccc1OC(C)C(=O)O` (stereo not drawn), for which the outcome was inactive.

As to `O=C(CCl)NCO`, the outcome was inactive.

As to `Nc1c(Oc2ccccc2)cc(O)c2c1C(=O)c1ccccc1C2=O`, the result was inactive.

In the case of `Oc1cc(Cl)c(Cl)cc1Cl`, the outcome was inactive.

As to `C[C@]12CC[C@@H](O)C[C@@H]1CC[C@@H]1[C@@H]2CC[C@]2(C)C(=O)CC[C@@H]12`, the outcome was inactive.

For the molecule `CCC(C)(C#N)N=NC(C)(C#N)CC` (stereo not drawn), the outcome was inactive.

`NC(=O)CCl`: the outcome was inactive.

Take `CCCCN(CCCC)C(=S)[S-].CCCCN(CCCC)C(=S)[S-].[Ni+2]`: the result was inactive.

`CCCCOC(=O)COC(=O)c1ccccc1C(=O)OCCCC`: the result was inactive.

With `CCCCCCCCCCCCc1cccc(S(=O)(=O)O)c1`, the outcome was inactive.

For `O=C(N[C@H]1CN2CCC1CC2)c1ccc2c(c1)OCCO2`, the result was inactive.

For `Clc1cccc(Cl)c1Cl`, the result was inactive.

In the case of `Cc1cccc(OP(=O)(Oc2cccc(C)c2)Oc2cccc(C)c2)c1`, the outcome was inactive.

For `c1ccc2sc(SNC3CCCCC3)nc2c1`, the result was inactive.

With `OCCCCO`, the result was inactive.

Turning to `CC(C)O.CC(C)O.OCCN(CCO)CCO.OCCN(CCO)CCO.[Ti]`, the result was inactive.

On to `Oc1c(Br)cc(Br)cc1Br`, for which the half-maximal activity concentration (AC50) was 20 µM (active).

As for `Clc1cccc(Cl)c1`, the result was inactive.

`CC(C)N(C(=O)CCl)c1ccccc1`: the AC50 was 20 µM (active).

Consider `Nc1ccc(N)cc1`, for which the result was inactive.

In the case of `Oc1cccc(-c2ccccc2)c1`, the AC50 was 36.9 µM (active).

As to `COCC(=O)N(c1c(C)cccc1C)[C@H](C)C(=O)OC`, the outcome was inactive.

As to `O=C1C=CC(=O)c2ccccc21`, the AC50 was 1.95 µM (active).

In the case of `Cc1cc(Cl)ccc1N`, the outcome was inactive.

For `O=C(Cc1ccccc1)OCCc1ccccc1`, the outcome was inactive.

Take `O=c1oc2ccccc2c(O)c1C(CC(O)c1ccc(-c2ccc(Br)cc2)cc1)c1ccccc1` (stereo not drawn): the AC50 was 13.9 µM (active).

As to `Oc1ccc(Cc2ccc(O)cc2)cc1`, the result was inactive.

As to `Cc1c([N+](=O)[O-])c(C)c([N+](=O)[O-])c(C(C)(C)C)c1[N+](=O)[O-]`, the outcome was inactive.

In the case of `CC(C)(COCC1CO1)COCC1CO1` (stereo not drawn), the outcome was inactive.

As for `CCOC(=O)CC(=O)CCl`, the AC50 is 20 µM (active).

Take `CCCCCCCCCCCCN(C)C`: the outcome was inactive.

Consider `CCOP(=S)(OCC)SCS(=O)(=O)C(C)(C)C`, for which the outcome was inactive.
